Source: PubChem BioAssay (NCATS)
Inconclusive results are not listed. Activity calls are given as the source filed them. Calls follow the shape of the dose curve; as a rule, active = well fitted curve in the direction sought with a large enough effect; inconclusive = small, poorly fitted or top-dose-only effect, or another doubt; inactive = no such curve, though single readings can be large; an effect the other way counts as inactive or inconclusive.

Experiments:
HACAT = experiment: qHTS assay to identify novel small-molecules to repurpose for Merkel cell carcinoma treatment (AID 1296009); settings: MCC and control cell lines, CellTiter-Glo viability, 72 h; at 44.8 µM (top of the series) unless noted; also: nearly all actives have a fitted effect of over 60% in size
Method in brief: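 72 hr, 37 degree celsius; NPC 8-pt / MIPE 11-pt dose response; compound pinned in DMSO; CellTiter-Glo, 10 min RT, luminescence; normalized to no-cell and DMSO controls.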

C33A = experiment: Primary qHTS to identify gynecologic anti-cancer compounds using libraries of approved drugs and bioactive compounds (AID 1345084); settings: Gynecologic cancer cell panel viability, ATPlite luminescence, 48 h; series mostly up to 57.5 µM; also: % is scaled to controls: 0 for no effect and ±100 for the full control effect; nearly all actives have a fitted effect of over 55% in size
Method in brief: (§1)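 In this quantitative HTS, cell killing is estimated from loss of ATP-dependent luciferase light. Cells see five compound concentrations over a 48 h exposure.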

CAOV3 = experiment: as above; settings: Gynecologic cancer cell panel viability, ATPlite luminescence, 48 h; series mostly up to 57.5 µM
Method in brief: as §1

CASKI = experiment: as above; settings: Gynecologic cancer cell panel viability, ATPlite luminescence, 48 h; series mostly up to 57.5 µM
Method in brief: as §1

Es-2 = experiment: as above; settings: Gynecologic cancer cell panel viability, ATPlite luminescence, 48 h; series mostly up to 57.5 µM
Method in brief: as §1

HeLa = experiment: as above; settings: Gynecologic cancer cell panel viability, ATPlite luminescence, 48 h; series mostly up to 57.5 µM
Method in brief: as §1

Hek293T = experiment: as above; settings: Gynecologic cancer cell panel viability, ATPlite luminescence, 48 h, control line for the selectivity index; series mostly up to 57.5 µM
Method in brief: as §1

JEG-3 = experiment: as above; settings: Gynecologic cancer cell panel viability, ATPlite luminescence, 48 h; series mostly up to 57.5 µM
Method in brief: as §1

OV90 = experiment: as above; settings: Gynecologic cancer cell panel viability, ATPlite luminescence, 48 h; series mostly up to 57.5 µM
Method in brief: as §1

PA-1 = experiment: as above; settings: Gynecologic cancer cell panel viability, ATPlite luminescence, 48 h; series mostly up to 57.5 µM
Method in brief: as §1

SKOV3 = experiment: as above; settings: Gynecologic cancer cell panel viability, ATPlite luminescence, 48 h; series mostly up to 57.5 µM
Method in brief: as §1

Tov-21-G = experiment: as above; settings: Gynecologic cancer cell panel viability, ATPlite luminescence, 48 h; series mostly up to 57.5 µM
Method in brief: as §1

Tov112D = experiment: as above; settings: Gynecologic cancer cell panel viability, ATPlite luminescence, 48 h; series mostly up to 57.5 µM
Method in brief: as §1

CC1(C(=O)O)CCCC2(C)C3CC4C5CC3(CCC12)CC45C (stereo not drawn)
inactive: outcome (HACAT) | Potency (C33A) | Potency (CAOV3) | outcome (CASKI) | Potency (Es-2) | Potency (HeLa) | Potency (Hek293T) | Potency (JEG-3) | Potency (OV90) | Potency (PA-1) | Potency (SKOV3) | Potency (Tov-21-G) | Potency (Tov112D)

COc1c(C)c(OCC=C(C)C)cc2c1COC2=O
inactive: outcome (HACAT) | Potency (C33A) | Potency (CAOV3) | outcome (CASKI) | Potency (Es-2) | Potency (HeLa) | Potency (Hek293T) | Potency (JEG-3) | Potency (OV90) | Potency (PA-1) | Potency (SKOV3) | Potency (Tov-21-G) | Potency (Tov112D)

COc1ccc2[nH]c(S(=O)Cc3ncc(C)c(OC)c3C)nc2c1 (stereo not drawn)
inactive: outcome (HACAT) | Potency (C33A) | Potency (CAOV3) | outcome (CASKI) | Potency (Es-2) | Potency (HeLa) | Potency (Hek293T) | Potency (JEG-3) | Potency (OV90) | Potency (PA-1) | Potency (SKOV3) | Potency (Tov-21-G) | Potency (Tov112D)

C=C(CCO[C@@H]1O[C@H](CO)[C@@H](O)[C@H](O)[C@H]1O)C(=O)O
inactive: outcome (HACAT) | Potency (C33A) | Potency (CAOV3) | outcome (CASKI) | Potency (Es-2) | Potency (HeLa) | Potency (Hek293T) | Potency (JEG-3) | Potency (OV90) | Potency (PA-1) | Potency (SKOV3) | Potency (Tov-21-G) | Potency (Tov112D)

N#CC1C(=O)N=C(c2cc(Cl)ccc2O)C=C1c1cc(OCc2ccccc2)cc(OCc2ccccc2)c1 (stereo not drawn)
inactive: outcome (HACAT) | Potency (C33A) | Potency (CAOV3) | outcome (CASKI) | Potency (Es-2) | Potency (HeLa) | Potency (Hek293T) | Potency (JEG-3) | Potency (OV90) | Potency (PA-1) | Potency (SKOV3) | Potency (Tov-21-G) | Potency (Tov112D)

COc1cc(CCCO)ccc1O[C@@H]1O[C@H](CO)[C@@H](O)[C@H](O)[C@H]1O
inactive: outcome (HACAT) | Potency (C33A) | Potency (CAOV3) | outcome (CASKI) | Potency (Es-2) | Potency (HeLa) | Potency (Hek293T) | Potency (JEG-3) | Potency (OV90) | Potency (PA-1) | Potency (SKOV3) | Potency (Tov-21-G) | Potency (Tov112D)

COc1ccc(-n2c(SCC#N)nc3sc4c(c3c2=O)CCCC4)cc1
inactive: outcome (HACAT) | Potency (C33A) | Potency (CAOV3) | outcome (CASKI) | Potency (Es-2) | Potency (HeLa) | Potency (Hek293T) | Potency (JEG-3) | Potency (OV90) | Potency (PA-1) | Potency (SKOV3) | Potency (Tov-21-G) | Potency (Tov112D)

C=CC(C)(O)CC/C=C(\C)C(=O)O[C@@H]1[C@@H](O)[C@H](OC(C)(C=C)CC/C=C(\C)C(=O)O[C@@H]2O[C@H](CO)[C@@H](O)[C@H](O)[C@H]2O)O[C@H](CO)[C@H]1OC(=O)/C(C)=C/CCC(C)(O)C=C (stereo partly drawn)
inactive: outcome (HACAT) inactive [at 9.27 µM] | activity change, negative = cytotoxicity (C33A) 1.06% [at 11.6 µM] | activity change, negative = cytotoxicity (CAOV3) -0.925% [at 11.6 µM] | activity change, negative = cytotoxicity (CASKI) -1.1% [at 11.6 µM] | activity change, negative = cytotoxicity (Es-2) 0.394% [at 11.6 µM] | activity change, negative = cytotoxicity (HeLa) -4.07% [at 11.6 µM] | activity change, negative = cytotoxicity (Hek293T) 7.88% [at 11.6 µM] | activity change, negative = cytotoxicity (JEG-3) -0.355% [at 11.6 µM] | activity change, negative = cytotoxicity (OV90) -1.43% [at 11.6 µM] | activity change, negative = cytotoxicity (PA-1) 3.07% [at 11.6 µM] | activity change, negative = cytotoxicity (SKOV3) -0.696% [at 11.6 µM] | activity change, negative = cytotoxicity (Tov-21-G) 0.188% [at 11.6 µM] | activity change, negative = cytotoxicity (Tov112D) -0.614% [at 11.6 µM]

OC[C@@]1(O)CO[C@H](OC[C@H]2O[C@@H](OC(CCCCc3ccc(O)cc3)CCc3ccc(O)cc3)[C@H](O[C@H]3OC[C@](O)(CO)[C@H]3O)[C@@H](O)[C@@H]2O)[C@@H]1O (stereo partly drawn)
inactive: outcome (HACAT) inactive [at 17.4 µM] | Potency (C33A) | Potency (CAOV3) | outcome (CASKI) | Potency (Es-2) | Potency (HeLa) | Potency (Hek293T) | Potency (JEG-3) | Potency (OV90) | Potency (PA-1) | Potency (SKOV3) | Potency (Tov-21-G) | Potency (Tov112D)

CC(=O)OC1CC2C(C)(C)C(=O)C=CC2(C)C2CC(=O)C3=C(CCC3C3=CC(O)OC3=O)C12C (stereo not drawn)
inactive: outcome (HACAT) inactive; activator [at 17.4 µM] | Potency (C33A) | Potency (CAOV3) | outcome (CASKI) | Potency (Es-2) | Potency (HeLa) | Potency (Hek293T) | Potency (JEG-3) | Potency (OV90) | Potency (PA-1) | Potency (SKOV3) | Potency (Tov-21-G) | Potency (Tov112D)

CC(=O)O[C@H]1C[C@@]2(C)[C@@H](CC[C@H]3[C@@]4(C)C=CC(=O)[C@@H](C)[C@@H]4[C@H](OC(C)=O)C(=O)[C@@]32C)/C1=C(\CCC=C(C)C)C(=O)O
inactive: outcome (HACAT) inactive [at 17.4 µM] | Potency (C33A) | Potency (CAOV3) | outcome (CASKI) | Potency (Es-2) | Potency (HeLa) | Potency (Hek293T) | Potency (JEG-3) | Potency (OV90) | Potency (PA-1) | Potency (SKOV3) | Potency (Tov-21-G) | Potency (Tov112D)
